Percent Effect data for 11 compounds are collected here from ChEMBL document CHEMBL3988442, “University of Dundee, Small-Polar-MMV Screening Library” (2021).

For some of these results: Entries with a potency or affinity are not part of this list.

Common to all, as to design: scale not given: direction of the effect not stated beside the values
Assay [1] has as its target Protein translocase subunit SecA (Escherichia coli (strain K12)) (UniProt P10408). Briefly: Assay to Identify E. coli SecA ATPase Inhibitors. The assay is classed as functional. The note with it: 30 µM.
Assay [2] deals with T1, Ubiquitin-activating enzyme e1, putative (Leishmania donovani (strain BPK282A1)) (UniProt E9BSI1).
T1 sequence (whole entry): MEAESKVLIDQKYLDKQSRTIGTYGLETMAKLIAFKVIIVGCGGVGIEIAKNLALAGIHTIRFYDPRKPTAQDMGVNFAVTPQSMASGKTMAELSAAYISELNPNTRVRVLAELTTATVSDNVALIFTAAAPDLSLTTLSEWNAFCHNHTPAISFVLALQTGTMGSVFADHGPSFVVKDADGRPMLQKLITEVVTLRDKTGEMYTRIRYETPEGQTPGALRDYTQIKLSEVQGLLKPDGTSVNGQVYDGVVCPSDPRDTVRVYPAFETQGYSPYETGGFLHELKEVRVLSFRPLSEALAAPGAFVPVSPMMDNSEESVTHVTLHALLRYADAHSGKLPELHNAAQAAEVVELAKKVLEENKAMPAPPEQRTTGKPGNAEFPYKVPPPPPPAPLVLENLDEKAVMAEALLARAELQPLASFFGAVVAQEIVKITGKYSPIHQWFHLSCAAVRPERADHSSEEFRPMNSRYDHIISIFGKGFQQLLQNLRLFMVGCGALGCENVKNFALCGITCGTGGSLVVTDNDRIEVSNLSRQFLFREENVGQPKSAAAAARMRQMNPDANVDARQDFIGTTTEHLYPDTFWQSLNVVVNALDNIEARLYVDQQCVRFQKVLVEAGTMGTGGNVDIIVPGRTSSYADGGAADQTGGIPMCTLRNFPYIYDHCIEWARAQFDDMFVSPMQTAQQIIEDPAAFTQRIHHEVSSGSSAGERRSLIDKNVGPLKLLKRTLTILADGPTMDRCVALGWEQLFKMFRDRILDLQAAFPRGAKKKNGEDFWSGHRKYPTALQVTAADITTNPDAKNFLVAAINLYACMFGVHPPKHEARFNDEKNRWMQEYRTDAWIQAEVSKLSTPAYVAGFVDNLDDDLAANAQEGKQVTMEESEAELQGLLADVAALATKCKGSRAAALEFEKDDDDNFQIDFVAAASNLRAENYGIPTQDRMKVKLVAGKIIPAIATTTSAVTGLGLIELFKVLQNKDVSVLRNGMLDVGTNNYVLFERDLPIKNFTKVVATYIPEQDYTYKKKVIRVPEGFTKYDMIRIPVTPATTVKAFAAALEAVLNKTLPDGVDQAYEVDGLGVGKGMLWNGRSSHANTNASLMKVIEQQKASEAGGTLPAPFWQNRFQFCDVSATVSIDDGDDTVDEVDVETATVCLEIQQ
Briefly: Leishmania donovani Ubiquitin Activating Enzyme (LdE1). The format is functional. The note with it: 30 µM.

Assay [3] has as its target AMP-activated protein kinase, AMPK (Homo sapiens) (UniProt P54646+O43741+P54619+Q9UGJ0+Q9Y478+Q13131+Q9UGI9). Briefly: AMP-dependent Kinase enzyme assay. An in vitro enzyme assay that detects ADP turnover that is directly proportional to AMPK activity. This uses naive AMPK that is activated during the assay with MK-8722. The format is functional. The note with it: 30 µM.

Assay [4] concerns the target Sialic acid-binding Ig-like lectin 9 (Homo sapiens) (UniProt Q9Y336). Briefly: Hs-Siglec9 ALPHAscreen SOP 20170721. The settings on record: 10 µM.
Assay [5] deals with Trypanosoma cruzi. Description: Trypanosoma cruzi phosphomannomutase and mannose-1-phosphate guanylyltransferase assay. The format is functional. The settings on record: 10 µM.
Assay [6] addresses T2, Arginase-2, mitochondrial (Homo sapiens) (UniProt P78540).
T2 sequence (whole entry): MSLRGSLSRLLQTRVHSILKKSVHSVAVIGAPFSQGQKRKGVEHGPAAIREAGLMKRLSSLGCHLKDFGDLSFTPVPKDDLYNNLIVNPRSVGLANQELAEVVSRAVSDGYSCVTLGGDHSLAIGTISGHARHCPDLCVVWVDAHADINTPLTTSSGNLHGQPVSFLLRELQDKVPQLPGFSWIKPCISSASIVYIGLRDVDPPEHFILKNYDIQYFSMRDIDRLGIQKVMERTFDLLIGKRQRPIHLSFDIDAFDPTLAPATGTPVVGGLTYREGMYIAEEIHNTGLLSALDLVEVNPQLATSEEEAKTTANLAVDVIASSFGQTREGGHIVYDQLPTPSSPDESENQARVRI
Briefly: in vitro enzyme assay to detect the production of urea directly proportional to the activity of Arginase II. Note: in the data most compounds retested in dose-response had high values. The format is functional. The settings on record: 33.3 µM.

Assay [7] addresses T3, Proteasome subunit beta (Trypanosoma cruzi) (UniProt O96673).
T3 sequence (whole entry): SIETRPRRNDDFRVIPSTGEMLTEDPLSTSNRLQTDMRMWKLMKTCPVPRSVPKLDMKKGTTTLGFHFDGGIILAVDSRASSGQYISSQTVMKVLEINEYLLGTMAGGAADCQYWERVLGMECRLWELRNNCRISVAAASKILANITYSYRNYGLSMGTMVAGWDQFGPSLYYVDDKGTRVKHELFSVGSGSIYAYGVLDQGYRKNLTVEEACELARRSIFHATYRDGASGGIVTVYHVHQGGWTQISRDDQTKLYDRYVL
Briefly: Trypanosoma cruzi proteasome chymotrypsin-like activity (TcProtChymo) assay. Note: in the data most compounds retested in dose-response had high values. The settings on record: 9.37 µM. The assay is classed as functional.

The species entered for assay [8] is Homo sapiens. Briefly: To identify inhibition of the IFN signalling (Jak-Stat) pathway via expression of an eGFP reporter gene under the control of an IFN-stimulated response element (ISRE) containing MxA promoter. The assay is classed as functional. The settings on record: 30 µM.
The target in assay [9] is T4, Tyrosyl-tRNA synthetase, putative (Trypanosoma cruzi (strain CL Brener)) (UniProt Q4DSP6).
T4 sequence (whole entry): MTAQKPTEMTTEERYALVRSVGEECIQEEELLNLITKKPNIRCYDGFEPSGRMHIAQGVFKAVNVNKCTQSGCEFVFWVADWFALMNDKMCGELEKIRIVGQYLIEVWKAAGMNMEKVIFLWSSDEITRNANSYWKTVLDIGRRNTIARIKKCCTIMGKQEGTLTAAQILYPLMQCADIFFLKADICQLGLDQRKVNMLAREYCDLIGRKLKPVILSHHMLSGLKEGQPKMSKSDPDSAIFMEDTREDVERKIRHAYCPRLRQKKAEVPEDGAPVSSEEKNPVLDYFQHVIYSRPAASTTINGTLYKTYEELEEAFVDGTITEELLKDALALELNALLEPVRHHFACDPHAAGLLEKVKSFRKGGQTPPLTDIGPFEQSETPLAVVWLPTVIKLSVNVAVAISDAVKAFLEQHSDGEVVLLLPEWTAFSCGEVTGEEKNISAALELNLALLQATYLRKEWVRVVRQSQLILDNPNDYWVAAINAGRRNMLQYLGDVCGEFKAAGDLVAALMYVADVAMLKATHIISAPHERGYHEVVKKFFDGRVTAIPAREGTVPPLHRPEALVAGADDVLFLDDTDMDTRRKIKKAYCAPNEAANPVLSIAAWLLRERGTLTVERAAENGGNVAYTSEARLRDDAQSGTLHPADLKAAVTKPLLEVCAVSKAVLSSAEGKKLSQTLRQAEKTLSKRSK
Description: Trypanosoma cruzi tyrosyl tRNA synthetase (TcYRS) _High Tyrosine SOP. Note: in the data most compounds retested in dose-response had high values. The format is functional. The settings on record: 30 µM.

Assay [10] has as its target T4, Tyrosyl-tRNA synthetase, putative (Trypanosoma cruzi (strain CL Brener)). Briefly: Trypanosoma cruzi tyrosyl tRNA synthetase (TcYRS) SOP. The note with it: 30 µM. The assay is classed as functional.
Assay [11] deals with Chromo domain-containing protein 1 (Saccharomyces cerevisiae (strain ATCC 204508 / S288c) (Baker's yeast)) (UniProt P32657). Description: ScCHD-1 Enzyme Inhibition Assay. Note: in the data most compounds retested in dose-response had high values. The assay is classed as functional. The note with it: 30 µM.
Sequence of Chromo domain-containing protein 1 (Saccharomyces cerevisiae (strain ATCC 204508 / S288c) (Baker's yeast)) (P32657 whole entry, the tested form may be a part): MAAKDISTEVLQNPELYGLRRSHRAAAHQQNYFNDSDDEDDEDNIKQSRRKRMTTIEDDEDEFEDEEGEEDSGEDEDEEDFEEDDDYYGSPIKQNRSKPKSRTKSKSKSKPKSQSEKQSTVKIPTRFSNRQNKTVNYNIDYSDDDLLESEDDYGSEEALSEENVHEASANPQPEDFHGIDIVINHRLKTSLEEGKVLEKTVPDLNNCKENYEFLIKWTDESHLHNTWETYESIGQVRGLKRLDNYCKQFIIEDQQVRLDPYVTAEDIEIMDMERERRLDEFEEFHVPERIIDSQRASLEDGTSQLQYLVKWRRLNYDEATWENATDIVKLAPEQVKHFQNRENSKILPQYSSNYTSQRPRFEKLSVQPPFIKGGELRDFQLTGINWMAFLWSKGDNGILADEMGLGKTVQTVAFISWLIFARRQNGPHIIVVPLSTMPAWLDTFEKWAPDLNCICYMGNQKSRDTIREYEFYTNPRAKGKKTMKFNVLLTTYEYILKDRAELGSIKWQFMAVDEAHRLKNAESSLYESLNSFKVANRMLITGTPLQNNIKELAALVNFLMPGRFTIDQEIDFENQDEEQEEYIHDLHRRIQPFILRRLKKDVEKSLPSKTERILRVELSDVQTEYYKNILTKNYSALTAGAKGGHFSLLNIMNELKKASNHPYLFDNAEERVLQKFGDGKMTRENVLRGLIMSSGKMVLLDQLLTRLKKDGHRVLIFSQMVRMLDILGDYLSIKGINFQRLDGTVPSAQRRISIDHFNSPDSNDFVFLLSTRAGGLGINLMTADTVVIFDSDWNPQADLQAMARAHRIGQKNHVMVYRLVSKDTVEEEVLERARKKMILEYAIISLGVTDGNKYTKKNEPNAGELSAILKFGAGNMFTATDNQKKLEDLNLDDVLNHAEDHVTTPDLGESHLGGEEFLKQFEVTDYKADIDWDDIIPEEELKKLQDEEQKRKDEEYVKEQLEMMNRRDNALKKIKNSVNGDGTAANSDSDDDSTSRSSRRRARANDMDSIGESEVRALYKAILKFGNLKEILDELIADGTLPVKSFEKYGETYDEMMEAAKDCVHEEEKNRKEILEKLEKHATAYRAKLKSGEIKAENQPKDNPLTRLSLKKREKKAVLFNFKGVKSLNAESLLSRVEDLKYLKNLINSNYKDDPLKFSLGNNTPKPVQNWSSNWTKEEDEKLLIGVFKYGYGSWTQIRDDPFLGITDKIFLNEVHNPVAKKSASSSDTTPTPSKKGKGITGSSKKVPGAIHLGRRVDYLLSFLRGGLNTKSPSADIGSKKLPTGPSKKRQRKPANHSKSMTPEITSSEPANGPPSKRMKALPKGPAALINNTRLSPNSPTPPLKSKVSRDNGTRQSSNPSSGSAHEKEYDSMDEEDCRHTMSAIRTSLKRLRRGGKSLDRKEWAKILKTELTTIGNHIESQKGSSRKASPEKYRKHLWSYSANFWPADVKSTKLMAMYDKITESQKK

Sequence of Protein translocase subunit SecA (Escherichia coli (strain K12)) (P10408 whole entry): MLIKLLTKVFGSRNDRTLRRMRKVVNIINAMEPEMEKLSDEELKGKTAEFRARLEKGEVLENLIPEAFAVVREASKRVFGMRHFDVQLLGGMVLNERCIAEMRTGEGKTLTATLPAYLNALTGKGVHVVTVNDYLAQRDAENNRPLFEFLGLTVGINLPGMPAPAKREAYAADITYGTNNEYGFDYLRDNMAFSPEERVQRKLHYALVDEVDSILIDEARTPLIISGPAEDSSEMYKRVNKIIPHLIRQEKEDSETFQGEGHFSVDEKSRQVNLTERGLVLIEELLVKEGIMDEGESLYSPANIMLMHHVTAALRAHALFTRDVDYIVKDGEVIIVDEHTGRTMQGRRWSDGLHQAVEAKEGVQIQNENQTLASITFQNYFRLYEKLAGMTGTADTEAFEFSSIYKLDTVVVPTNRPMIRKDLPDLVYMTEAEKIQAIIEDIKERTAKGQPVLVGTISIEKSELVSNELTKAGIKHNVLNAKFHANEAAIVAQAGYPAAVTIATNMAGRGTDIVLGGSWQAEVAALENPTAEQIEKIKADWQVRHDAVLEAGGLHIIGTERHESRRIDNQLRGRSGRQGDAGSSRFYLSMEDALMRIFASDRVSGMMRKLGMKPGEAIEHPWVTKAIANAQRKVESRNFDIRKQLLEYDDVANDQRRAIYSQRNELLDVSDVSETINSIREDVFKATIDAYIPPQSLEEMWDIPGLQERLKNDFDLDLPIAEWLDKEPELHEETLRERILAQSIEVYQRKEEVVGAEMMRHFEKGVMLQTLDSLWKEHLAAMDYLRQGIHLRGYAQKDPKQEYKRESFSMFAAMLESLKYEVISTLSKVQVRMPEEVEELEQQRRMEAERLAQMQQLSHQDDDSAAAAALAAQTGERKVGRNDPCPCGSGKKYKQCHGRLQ
Sequence of Sialic acid-binding Ig-like lectin 9 (Homo sapiens) (Q9Y336 whole entry): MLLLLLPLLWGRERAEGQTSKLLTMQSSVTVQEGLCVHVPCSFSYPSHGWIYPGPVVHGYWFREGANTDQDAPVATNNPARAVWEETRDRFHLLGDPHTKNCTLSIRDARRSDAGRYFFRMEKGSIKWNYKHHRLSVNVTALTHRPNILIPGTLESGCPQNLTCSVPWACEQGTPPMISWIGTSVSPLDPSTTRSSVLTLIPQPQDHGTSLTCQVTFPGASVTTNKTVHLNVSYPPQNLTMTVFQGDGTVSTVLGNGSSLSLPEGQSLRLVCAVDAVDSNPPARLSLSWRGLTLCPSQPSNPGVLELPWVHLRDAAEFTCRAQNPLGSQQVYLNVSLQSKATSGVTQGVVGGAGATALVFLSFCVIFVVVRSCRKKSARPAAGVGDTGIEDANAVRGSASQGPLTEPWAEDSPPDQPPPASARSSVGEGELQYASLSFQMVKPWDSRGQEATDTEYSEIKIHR

For the compound `Cc1nnc(C2Cc3ccccc3CN2Cc2ncc(C(C)(C)C)o2)o1` (stereo unspecified), the Percent Effect in [1] is -1.87%; in assay [2], 15.6%; in [3], 3.3%; in assay [4] it was -12.9%; in [5] it was -3.82%; in assay [6] it was -1.05%. The Percent Effect in assay [7] is 20.8%; in assay [8], 27.9%; in [9], 8.57%; in [10] it was 11.8%; in assay [11], -17.8%.
`N#Cc1cccc(NC(=O)N[C@H](CO)c2ccccc2)c1`: the Percent Effect in [1] is -2.38%; in assay [2], 5.41%; in [3], 5.16%; in assay [4], 5.37%; in assay [5], -1.35%; in assay [6], 3.33%. The Percent Effect in assay [7] is 11.6%; in assay [8], 5.19%; in assay [9], 1.59%; in assay [10], 12.2%; in [11], -2.38%.
As to `N#Cc1ccccc1CN1CCCCC1Cn1cncn1` (stereo unspecified), the Percent Effect in assay [1] is -0.27%; in assay [2], 13.5%; in [3], -13.3%; in assay [4], -8.54%; in assay [5] it was -5.38%; in assay [6], 0%. Further, the Percent Effect in assay [7] was -0.54%; in assay [8], 15.9%; in assay [9], 9.36%; in [10] it was 13.6%; in assay [11], -5.63%.
As to `c1ccc(Cn2cc(CNC3CCc4ncnn4C3)cn2)cc1` (stereo unspecified), the Percent Effect was -3.66% in [1]; 6.33% in assay [2]; -0.419% in [3]; 1.15% in assay [4]; 0.923% in assay [5]; -3.66% in [6]. In addition, the Percent Effect in assay [7] is 5.66%; in assay [8], 4.51%; in assay [9] it was 3.12%; in assay [10], 10.1%; in [11] it was -19.2%.
In the case of `CC1COCCN1Cc1nc(-c2cccs2)no1` (stereo unspecified), the Percent Effect in assay [1] was -2.46%; in assay [2] it was 10.8%; in [3], 138%; in assay [4] it was -4.28%; in assay [5] it was -3.49%; in assay [6] it was -2.4%. The Percent Effect in assay [7] is 11.5%; in [8], 13.2%; in assay [9], 4.43%; in [10], 13.6%; in [11] it was -7.61%.
As to `CC(C)Oc1ncc(C(=O)N2CCC(NC(=O)C3CC3)CC2)cc1Cl`, the Percent Effect is -5.61% in assay [1]; -2.74% in [2]; -0.0193% in assay [3]; -3.72% in [4]; -5.56% in assay [5]; -0.798% in assay [6]. Besides, the Percent Effect in assay [7] is 12.8%; in assay [8], 5.13%; in [9] it was 0%; in [10], 6.17%; in assay [11], -0.607%.
`CCc1nnc2n1CCN(C(=O)Cc1csc(-c3ccco3)n1)C2`: the Percent Effect in [1] is -4.35%; in assay [2], 15.2%; in assay [3], -5.8%; in assay [4], 9.4%; in assay [5] it was -1.04%; in [6], 3.8%. Further, the Percent Effect was 8.76% in [7]; 13.3% in assay [8]; 4.43% in [9]; 11.4% in assay [10]; -4.32% in assay [11].
For `Cc1nc(C2CCCN(C(=O)c3cnn(C(C)(C)C)c3)C2)no1` (stereo unspecified), the Percent Effect is -11.7% in assay [1]; 16.5% in assay [2]; -6.15% in assay [3]; -0.567% in assay [4]; 4.82% in assay [5]; -1.07% in assay [6]. For the same compound, the Percent Effect in assay [7] is 2.74%; in assay [8], -0.962%; in assay [9], 4.17%; in assay [10], 12.7%; in assay [11], -34.2%.
In the case of `COc1c(CNCc2ccc(N(C)C)nc2)c(C(C)C)nn1C`, the Percent Effect is -3.16% in [1]; 13.2% in [2]; -3.28% in assay [3]; 6.83% in assay [4]; 6.39% in [5]; 4.6% in assay [6]. Besides, the Percent Effect in assay [7] is 6.01%; in assay [8], 13.5%; in assay [9], 5.39%; in assay [10], 17.1%; in [11], -12.6%.
Turning to `CCc1nc(C2CCCN(C(=O)c3cnn(CC)c3)C2)no1` (stereo unspecified), the Percent Effect is -7.03% in assay [1]; 0% in assay [2]; 3.03% in [3]; -1.97% in assay [4]; -5.16% in assay [5]; 1.18% in assay [6]. The Percent Effect is 5.66% in assay [7]; -8.3% in [8]; 1.06% in assay [9]; 5.2% in assay [10]; -2.87% in assay [11].
Consider `CC(=O)N1CCN(c2cc(-c3ccccc3)nc3c(C)c(C)nn23)CC1`, for which the Percent Effect in [1] was -6.15%; in assay [2], -11%; in assay [3], -6.13%; in assay [4] it was 6.66%; in assay [5] it was 4.96%; in assay [6] it was 2.4%. The Percent Effect in assay [7] is 16.2%; in assay [8] it was 4.69%; in assay [9], 7.29%; in assay [10] it was 8.64%; in assay [11], -7.72%.
